Compound activity as filed in PubChem BioAssay.
Shown are actives, neighbours in structure and some others; about 2.8% of the full set was active somewhere.
PAFAH2 inh – PAFAH2 enzyme inhibitors, primary screen, biochemical, fluorescence polarization, human. hit rate 0.99% among 340,000. Platelet-activating factor acetylhydrolase 2, cytoplasmic (Homo sapiens), Q99487. inhibition, % at 3.39 µM. recombinant PAFAH2, FP-rhodamine activity probe;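 active = inhibition above the mean over all tested compounds plus 3 SD, cut at about 30% in these data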;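 note: inhibitors block probe labeling of enzyme so polarization drops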
PME-1 inh – PME-1 inhibitors via competitive probe labeling, primary screen, biochemical, fluorescence polarization, FP-Rh probe, HTS; Protein phosphatase methylesterase 1 (Homo sapiens), Q9Y570; recombinant PME-1; inhibition, % at 5.9 µM; hit rate 0.53% among 320,000; AID 2130, 2009;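 active = inhibition above the campaign mean of all compounds plus 3 SD, cut at about 26% in these data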;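 note: competitive labeling of PME-1 active site by serine hydrolase directed probe; inhibitors block probe labeling so polarization falls and inhibition rises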
Target sequence (Q9Y570 whole entry, looked up): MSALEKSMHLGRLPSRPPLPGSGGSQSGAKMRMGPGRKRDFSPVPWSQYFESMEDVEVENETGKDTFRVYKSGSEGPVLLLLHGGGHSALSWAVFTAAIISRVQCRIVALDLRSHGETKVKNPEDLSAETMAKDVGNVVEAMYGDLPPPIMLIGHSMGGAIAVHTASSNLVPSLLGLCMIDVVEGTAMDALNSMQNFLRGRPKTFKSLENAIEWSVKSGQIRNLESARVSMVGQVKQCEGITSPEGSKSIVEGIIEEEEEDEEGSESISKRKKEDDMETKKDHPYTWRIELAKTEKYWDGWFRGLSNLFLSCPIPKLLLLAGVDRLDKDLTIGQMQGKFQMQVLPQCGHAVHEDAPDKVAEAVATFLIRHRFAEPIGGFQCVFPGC
pPAFAH inh – pPAFAH enzyme inhibitors, primary screen, biochemical, fluorescence polarization, human; Platelet-activating factor acetylhydrolase (Homo sapiens), Q13093; recombinant pPAFAH, FP-rhodamine probe fluorescence polarization; inhibition, % at 3.39 µM; hit rate 1.5% among 330,000;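 active = inhibition above the mean inhibition across the screen plus 3 SD, cut at about 25% in these data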;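 note: inhibitors block binding of the rhodamine activity-based probe so polarization drops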
Fam108B inh – mouse Fam108B serine hydrolase inhibitors, primary screen, counter-screen for RBBP9 inhibitor project, biochemical, fluorescence polarization | recombinant Fam108B, FP-Rh probe fluorescence polarization | inhibition, % at 9.51 µM | hit rate 0.33% among 300,000;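 active = inhibition above the screen mean inhibition plus 3 SD, computed separately per campaign, cut at about 18% in these data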;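 note: inhibitors lower polarization as less probe binds the enzyme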
PAFAH1B2 FP inh – PAFAH1B2 enzyme inhibitors, primary screen, biochemical, fluorescence polarization, human | Platelet-activating factor acetylhydrolase IB subunit alpha2 (Homo sapiens), P68402 | recombinant PAFAH1B2, FP-rhodamine activity probe | inhibition, % at 3.39 µM | hit rate 1.2% among 340,000 | AID 492953, 2010;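 active = inhibition above the mean of all tested compounds plus 3 SD, cut at about 24% in these data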
Target sequence (P68402 whole entry, looked up): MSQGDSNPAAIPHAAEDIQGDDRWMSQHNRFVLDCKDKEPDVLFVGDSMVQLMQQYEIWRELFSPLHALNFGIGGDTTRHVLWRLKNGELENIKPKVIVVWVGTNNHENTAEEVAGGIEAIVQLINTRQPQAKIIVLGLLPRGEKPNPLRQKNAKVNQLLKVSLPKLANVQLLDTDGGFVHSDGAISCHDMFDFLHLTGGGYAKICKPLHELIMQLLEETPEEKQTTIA
PAFAH1B3 FP inh – PAFAH1B3 enzyme inhibitors, primary screen, biochemical, fluorescence polarization, human; hit rate 0.28% among 340,000; inhibition, % at 3.39 µM; recombinant PAFAH1B3, FP-rhodamine probe; Platelet-activating factor acetylhydrolase IB subunit alpha1 (Homo sapiens), Q15102; AID 492972, 2010;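 active = inhibition above the screen-wide average of all tested compounds plus 3 SD, cut at about 25% in these data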
pPAFAH FP conf – pPAFAH (PLA2G7) enzyme inhibitors, confirmation, biochemical, fluorescence polarization, human. AID 463230, 2010. inhibition, % at 3.39 µM. hit rate 72% among 2,300. recombinant pPAFAH, FP-Rh probe fluorescence polarization. shares compounds with pPAFAH inh;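 active = mean inhibition of the triplicate above the hit cutoff set for the earlier primary screen, cut at about 25% in these data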
Large screens that a line does not name were inactive (follow-up assays come after a bar, where shown).

COc1cc2c(c(OC)c1O)C(=O)CO2	none
N#CC1=C(N)n2c(s/c(=C\c3ccco3)c2=O)=C(C#N)C1c1ccco1 (configuration not stated)	pPAFAH inh 53 | pPAFAH FP conf inactive
CCOC(=O)c1cc(-c2ccc(F)cc2)n(CCC(=O)NC2CCN(Cc3ccccc3)CC2)c1C	pPAFAH inh 40 | pPAFAH FP conf inactive
COc1ccc(NC(=O)CSc2nc3nc(C)cc(C)c3c(=O)[nH]2)cc1	pPAFAH inh 69 | pPAFAH FP conf inactive
COc1cnc(-c2ccccn2)nc1Oc1ccc(Cl)c2ccccc12	pPAFAH inh 60 | pPAFAH FP conf 64
CCOC(=O)c1[nH]c(CN2CCN(c3ccc(OC)cc3)CC2)c(C(=O)OCC)c1C	none
O=C(Cn1nc(-c2ccc(Cl)cc2)c2ccccc2c1=O)NN1CCOCC1	none (no result: PAFAH2 inh, PAFAH1B2 FP inh, PAFAH1B3 FP inh)
Cc1c(C(=O)OCC(=O)NC2CC2)oc2ccc(Br)cc12	none (no result: PME-1 inh, pPAFAH inh, Fam108B inh)
Cc1ccc([N+](=O)[O-])cc1-c1[nH]c(-c2ccc(O)c(O)c2)nc1-c1ccccc1	pPAFAH inh 65 | pPAFAH FP conf 83
COc1ccc2nc(NC(=O)CSc3nnc(C)n3N)sc2c1	pPAFAH inh 38 | pPAFAH FP conf inactive
O=C(NNC(=O)c1cc2cc(Br)ccc2oc1=O)c1ccc(O)cc1O	PME-1 inh 34, pPAFAH inh 47 | pPAFAH FP conf 47
O=C1CCCC(O)=C1N=Nc1c(Cl)cc(C(F)(F)F)cc1Cl	PAFAH2 inh 64, pPAFAH inh 39, PAFAH1B2 FP inh 35, PAFAH1B3 FP inh 37 | pPAFAH FP conf inactive
Cn1cnnc1SCc1ccc(C(=O)NN)cc1	none
Cc1cc(NC(=O)c2ccoc2C)no1	none
CCCCNC(=O)CCSc1ccc(C)cc1	none
COc1cc(/C=C2/C(=O)NN(c3ccc(Cl)c(Cl)c3)C2=O)cc([N+](=O)[O-])c1O	PAFAH2 inh 36, pPAFAH inh 52, PAFAH1B2 FP inh 31 | pPAFAH FP conf 33
O=C(CCCN1C(=O)/C(=C/c2ccco2)SC1=S)Nc1ccccc1C(=O)O	pPAFAH inh 65 | pPAFAH FP conf inactive
CN(CC(=O)Nc1ccc(C#N)cc1)Cc1ccc(Cl)cc1Cl	none
COc1ccccc1-n1c(SCC(=O)Nc2ccccc2C)nc(O)cc1=O	pPAFAH inh 81 | pPAFAH FP conf inactive
COc1ccccc1NC(=O)CSc1nc(O)cc(=O)n1-c1ccccc1OC	pPAFAH inh 43 | pPAFAH FP conf inactive
O=C(NCCSc1ccccc1)c1ccccc1F	none
O=C(CCCSc1ccc(Cl)cc1)Nc1cc(S(=O)(=O)N2CCOCC2)ccc1O	PAFAH2 inh 79, pPAFAH inh 91, PAFAH1B2 FP inh 63 (no result: Fam108B inh) | pPAFAH FP conf 89
N#CCCN1CCN(CCC#N)C1=S	none (no result: PME-1 inh, pPAFAH inh, Fam108B inh)
Cc1ccc(N2CC(C(=O)Nc3nnc(SCc4ccccn4)s3)CC2=O)cc1 (configuration not stated)	none
COc1ccc(CNC(=O)C(c2ccco2)N(C(=O)CNS(=O)(=O)c2ccccc2)c2ccccc2C)cc1 (configuration not stated)	pPAFAH inh 47 | pPAFAH FP conf 51
O=C1c2c(O)cccc2C(C2OC(CO)[C@@H](O)[C@H](O)[C@H]2O)c2cc(CO)cc(O)c21 (some centres not stated)	none (no result: Fam108B inh)
CNc1ncnc2c1cnn2C1CCCCO1 (configuration not stated)	none (no result: PME-1 inh, pPAFAH inh, Fam108B inh)
COc1cc(OC)c2c(O)c3c(c(-c4c5c(c(O)c6c(OC)cc(OC)cc46)CO[C@@H](C)[C@H]5O)c2c1)[C@H](O)[C@H](C)OC3	pPAFAH inh 78 | pPAFAH FP conf 68
CC(C)(C)c1ccc(-n2ncc3c2CCCC3NC(=O)CCN2CCCO2)cc1 (configuration not stated)	pPAFAH inh 37 | pPAFAH FP conf inactive
COc1cc(/C=N/NC(=O)C(Cc2c[nH]c3ccccc23)NC(=O)OCc2ccccc2)cc([N+](=O)[O-])c1O (configuration not stated)	PME-1 inh 29, pPAFAH inh 46, PAFAH1B2 FP inh 43 | pPAFAH FP conf 52
CCC(=O)N1CCCN(S(=O)(=O)c2ccc(C)cc2)C1c1ccc(OC)cc1 (configuration not stated)	none
CSCCC(NC(=O)c1ccccc1Cl)C(=O)NNC(=O)c1ccccc1O (configuration not stated)	none
Cc1nn(-c2ccccc2)c(OC(=O)c2cccs2)c1S(=O)(=O)c1ccc([N+](=O)[O-])cc1	none
N#C/C(=C\c1ccc(O)c(O)c1)C(=O)c1ccc(O)c(O)c1	PAFAH2 inh 79, pPAFAH inh 93, PAFAH1B2 FP inh 54, PAFAH1B3 FP inh 38 | pPAFAH FP conf 85
COc1ccc(OC)c(S(=O)(=O)NC(C)CCc2ccccc2)c1 (configuration not stated)	none
O=C1c2ccccc2[C@@H]2C[C@@H](O)[C@H](Nc3cccc(Cl)n3)CCN12	PAFAH2 inh 69, pPAFAH inh 36 (no result: PME-1 inh, Fam108B inh) | pPAFAH FP conf inactive
O=C(NCc1ccco1)c1cccc2c1C(=O)c1ccc(/C=C/c3ccccc3)cc1S2(=O)=O	pPAFAH inh 39 (no result: PME-1 inh, Fam108B inh) | pPAFAH FP conf 32
COc1ccccc1NC(=O)C1CC(=O)N(c2ccc(F)cc2)C1 (configuration not stated)	none
O=C1c2cccnc2-c2ncccc21	none
Cc1ccc(N2C(=O)CC(Cc3cc(C)cc(C)c3)C2=O)cc1 (configuration not stated)	pPAFAH inh 50 | pPAFAH FP conf inactive
COc1cccc(Cn2cc(N)cn2)c1	none
COc1cccc(NC(=O)CN2C(=O)NC(CCc3ccccc3)C2=O)c1 (configuration not stated)	none (no result: Fam108B inh)
CCC(NCc1cccnc1)c1ccc(OC)c(OC)c1 (configuration not stated)	none (no result: PME-1 inh, pPAFAH inh, Fam108B inh)
Cc1cc(C)n2c(SC/C(O)=C(\C#N)c3nc4ccccc4[nH]3)nnc2n1	pPAFAH inh 35 | pPAFAH FP conf inactive
CCCCOc1cc(NCc2ccccc2)c2ncn(C(C)C)c2c1	pPAFAH inh 36 (no result: PME-1 inh, Fam108B inh) | pPAFAH FP conf 39
CCCc1cc(=O)oc2cc(C)cc(OCC(=O)NCCCN3CCOCC3)c12	none
O=c1c2nnn(Cc3ccccc3)c2ncn1C/C=C/c1ccccc1	none
